By AC50 is commonly meant the concentration giving half of the maximal activity seen.

Active and inactive are the calls of the source. How the source made its calls: active means hit-call score of the fitted dose curve at least 0.9, where 1 is the maximum; inactive means score below 0.9.

From PubChem BioAssay (EPA / NIEHS) come the findings set out here.

Assay [1] can be described thus: APR_HepG2_P-H2AX_72hr: Apredica 72-hour HepG2 Assay for H2AX Phosphorylation (AID 2282916).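 Further: phospho-histone H2A.x immunostain intensity per cell marking DNA damage.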 Particulars: imaging, actives raise or lower the signal. In a few lines: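 Phospho-H2A.x imaging endpoint in HepG2 after 72 hr compound exposure (0.39–200 uM, duplicate wells). Activity derived by bidirectional curve fitting with DMSO as baseline.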
Assay [2] can be described thus: APR_HepG2_MitoMembPot_72hr: Apredica 72-hour HepG2 Assay for Mitochondrial Membrane Potential (AID 2282917). Particulars: imaging, actives raise or lower the signal. The essentials:
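Membrane potential read by MitoTracker Red CMXRos (250 nM, 30 min, pre-fixation) fluorescence imaging of HepG2 after 72 hr exposure. Ten concentrations, 0.39–200 uM, duplicate wells, 0.5% DMSO; fitted in both directions against DMSO baseline.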

The nature of assay [3]: APR_HepG2_MicrotubuleCSK_72hr: Apredica 72-hour HepG2 Assay for Microtubule CSK Stabilty (AID 2282919). The conditions noted are these: HepG2 microtubule cytoskeleton, high-content imaging, actives raise or lower the signal. The essentials:
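High-content imaging of alpha-tubulin staining in fixed HepG2 cells after 72 hr treatment with ten concentrations from 0.39 to 200 uM (0.5% DMSO). Fitting was bidirectional against DMSO; taxol served as positive control.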

A short description of assay [4]: APR_HepG2_P-H2AX_24hr: Apredica 24-hour HepG2 Assay for H2AX Phosphorylation (AID 2282920). The conditions noted are these: high-content imaging, actives raise or lower the signal. In a few lines: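 HCS fluorescence imaging of phospho-H2A.x immunostain (with Hoechst 33342 nuclear counterstain) in HepG2 after 24 hr compound exposure; 10 concentrations, 0.39–200 uM, duplicate wells, 0.5% v/v DMSO. Gain or loss of signal fitted relative to DMSO baseline.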

A short description of assay [5]: APR_HepG2_StressKinase_72hr: Apredica 72-hour HepG2 Assay for Stress Kinase (AID 2282921). The conditions noted are these: HepG2 stress kinase (phospho-c-Jun) imaging, actives raise or lower the signal. The essentials:
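Stress kinase signal reflects nuclear phospho-c-Jun staining in fixed, permeabilized cells exposed 72 h to compound at 0.39–200 uM; DMSO-normalized, fitted for increases or decreases.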

Assay [6] can be described thus: APR_HepG2_StressKinase_24hr: Apredica 24-hour HepG2 Assay for Stress Kinase (AID 2282922). Particulars: HepG2 stress kinase (phospho-c-Jun) imaging, actives raise or lower the signal. In a few lines: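 High-content imaging of phospho-c-Jun immunofluorescence in fixed, permeabilized HepG2 cells after 24 h dosing. Ten concentrations, 0.39 to 200 uM, run in duplicate at 0.5% v/v DMSO; gain or loss of signal versus DMSO.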

A short description of assay [7]: APR_HepG2_p53Act_72hr: Apredica 72-hour HepG2 Assay for p53 Activation (AID 2282923).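 Further: average cellular p53 protein immunofluorescence intensity in HepG2 cells.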 Particulars: high-content imaging, actives raise or lower the signal. The essentials:
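Fixed-cell p53 staining (sheep primary, Cy5 secondary) measured by fluorescence imaging following 72 hr treatment at 0.39–200 uM in 0.5% DMSO; DMSO served as negative control and baseline.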

Assay [8] is described as follows: APR_HepG2_MitoMass_72hr: Apredica 72-hour HepG2 Assay for Mitochondrial Mass (AID 2282924).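 Further: MitoTracker Red CMXRos stain intensity per cell imaged as mitochondrial mass.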 The conditions noted are these: high-content imaging, actives raise or lower the signal. In a few lines:
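Readout is imaged MitoTracker Red (250 nM, 30 min, pre-fixation) signal, fitted bidirectionally against DMSO baseline. Human HepG2 liver cells received compound 0.39–200 uM in duplicate for 72 hr, final DMSO 0.5%.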

Assay [9] can be described thus: APR_HepG2_NuclearSize_72hr: Apredica 72-hour HepG2 Assay for Nuclear Size (AID 2282925). Particulars: high-content imaging, actives raise or lower the signal. The essentials:
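Nuclear size was read by high-content imaging of Hoechst 33342 stain after formaldehyde fixation. Compounds ran 72 h on HepG2 at 0.39 to 200 uM, with final DMSO 0.5% v/v. Curves fitted both directions relative to DMSO control.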

On to `CCC(C)N(C)C(=O)c1cc2ccccc2c(-c2ccccc2Cl)n1` (stereo not given), for which the compound was classed as inactive in assay [1], in assay [3], in assay [5], in [7] and in assay [9]. Besides, the half-maximal activity concentration (AC50) was 67.7 µM (active) in assay [2], 69.8 µM (active) in assay [4], 69.2 µM (active) in assay [6] and 66.4 µM (active) in assay [8].

With `CC(C)NCC(O)c1ccc(O)c(O)c1` (stereo not given), the AC50 in [1] is 86.8 µM (active). The compound was called inactive in [2], in assay [3], in [4], in assay [5], in assay [6] and in [8]. Also, the call in assay [9] was inactive.

For the compound `COc1ccc(C(=O)Nc2nc3ccccc3c(NCc3ccccc3)c2C#N)cc1`, the AC50 is 47.8 µM (active) in assay [1]; 1.45 µM (active) in assay [2]; 106 µM (active) in assay [4]; 5.59 µM (active) in assay [8]; 113 µM (active) in assay [9]. For the same compound, the call in assay [3], in assay [5], in assay [6] and in assay [7] was inactive.

Take `CCCCCCCCCCCCCCCCO`: the call in assay [1], in assay [2], in assay [3], in [4], in assay [5] and in [6] was inactive. The outcome in [8] and in assay [9] was inactive.

Take `O=C1NC(=O)C(c2ccccc2)(c2ccccc2)N1`: the outcome in assay [1], in [2], in assay [3], in [4], in assay [5] and in assay [6] was inactive. Moreover, the compound was classed as inactive in assay [8] and in assay [9].

Take `O=C1CCCCC1`: the compound was classed as inactive in [1], in assay [2], in assay [3], in assay [4], in assay [5] and in [6]. For the same compound, the result in assay [8] and in assay [9] was inactive.

For `Cn1cnc2c1c(=O)[nH]c(=O)n2C`, the result in assay [1], in assay [2], in [3], in assay [4], in assay [5] and in assay [6] was inactive. In addition, the outcome in [8] and in assay [9] was inactive.

Take `Cc1occc(=O)c1O`: the compound was called inactive in assay [1], in assay [2], in assay [3], in [4], in [5] and in assay [6]. Besides, the call in assay [8] and in assay [9] was inactive.

On to `CC1=C(C)S(=O)(=O)CCS1(=O)=O`, for which the AC50 in assay [1] was 82.3 µM (active); in [7], 73.8 µM (active); in assay [8] it was 35.9 µM (active). Besides, the compound was called inactive in assay [2], in assay [3], in [4], in [5], in [6] and in [9].

`CC(C)OC(=O)C(C)(C)Oc1ccc(C(=O)c2ccc(Cl)cc2)cc1`: the call in assay [1], in assay [2], in assay [3], in assay [4], in [5] and in assay [6] was inactive. Moreover, the compound was called inactive in assay [8] and in [9].

Consider `CC(=O)O`, for which the AC50 in assay [1] is 92 µM (active); in [2] it was 100 µM (active); in [4] it was 66.4 µM (active); in [8] it was 0.0355 µM (active). The outcome in assay [3], in assay [5], in [6] and in assay [9] was inactive.

Turning to `CCCCCCC(C=O)=Cc1ccccc1`, the compound was classed as inactive in assay [1], in assay [2], in assay [3], in assay [4], in [5] and in [6]. Besides, the outcome in assay [8] and in assay [9] was inactive.

For `COc1ccc(OC(F)(F)F)cc1CN[C@H]1CCCN[C@H]1c1ccccc1`, the AC50 in assay [1] is 28.3 µM (active); in assay [2], 55.9 µM (active); in assay [4], 32.6 µM (active); in assay [5], 28.8 µM (active); in [7] it was 24.3 µM (active); in [8], 62.3 µM (active). Besides, the compound was called inactive in assay [3], in assay [6] and in assay [9].

Take `CC(C)c1cccc(C(C)C)c1`: the outcome in [1], in assay [2], in [3], in [4], in assay [5] and in assay [6] was inactive. For the same compound, the compound was classed as inactive in assay [8] and in [9].

Regarding `CCCC(=O)O`, the outcome in assay [1], in assay [2], in [3], in assay [4], in assay [5] and in assay [6] was inactive. For the same compound, the result in assay [8] and in assay [9] was inactive.

Regarding `CCCCCCCCCCCCCCOS(=O)(=O)O`, the AC50 in assay [1] was 110 µM (active); in [2] it was 110 µM (active); in assay [4] it was 114 µM (active); in assay [7], 111 µM (active); in assay [8], 121 µM (active). The compound was classed as inactive in assay [3], in assay [5], in assay [6] and in [9].

In the case of `CCCCCCCCCC[N+](C)(C)[O-]`, the compound was classed as inactive in assay [1], in assay [3], in [4], in assay [5], in assay [6] and in [7]. Besides, the compound was classed as inactive in assay [8] and in assay [9]. For the same compound, the AC50 in assay [2] was 169 µM (active).

With `O=Cc1ccccc1C=O`, the call in [1], in assay [2], in assay [3], in assay [4], in assay [5] and in assay [6] was inactive. Moreover, the compound was classed as inactive in [8] and in [9].

On to `CC(=O)O[C@]1(C(C)=O)CC[C@H]2[C@@H]3C=C(Cl)C4=CC(=O)[C@@H]5C[C@@H]5[C@]4(C)[C@H]3CC[C@@]21C`, for which the call in [1], in assay [2], in assay [3], in assay [4], in assay [5] and in [6] was inactive. The compound was classed as inactive in assay [8] and in assay [9].

Regarding `CCN(CC)CCOc1ccc(C(=C(Cl)c2ccccc2)c2ccccc2)cc1`, the half-maximal activity concentration (AC50) in assay [1] is 5.35 µM (active); in [3], 61.2 µM (active); in assay [4] it was 10.5 µM (active); in [8], 77.9 µM (active). For the same compound, the call in assay [2], in assay [5], in assay [6] and in assay [9] was inactive.

Regarding `CC(=O)CC(c1ccccc1)c1c(O)c2ccccc2oc1=O` (stereo not given), the compound was classed as inactive in assay [1], in assay [2], in assay [3], in [4], in assay [5] and in assay [6]. The outcome in assay [8] and in [9] was inactive.

As to `Oc1ccccc1O`, the AC50 in assay [1] was 53.2 µM (active); in [4], 67.9 µM (active). Besides, the result in assay [5], in assay [6], in assay [7] and in [9] was inactive.

As to `CCc1cc(C2=C(C(=O)O)N(c3ccccc3C(F)(F)F)S(=O)(=O)c3ccccc32)cc2c1OCO2`, the result in assay [1], in [2], in assay [3], in assay [4], in [5] and in [6] was inactive. The compound was called inactive in assay [7], in [8] and in assay [9].

On to `CCCCC(CC)COP(=O)(OCC(CC)CCCC)OCC(CC)CCCC` (stereo not given), for which the half-maximal activity concentration (AC50) in [1] was 46.1 µM (active); in assay [3], 51.5 µM (active); in assay [4], 68 µM (active); in assay [7] it was 42.5 µM (active). Further, the call in [2], in [5], in [6], in [8] and in [9] was inactive.

With `O=NO`, the compound was called inactive in [1], in assay [2], in assay [3], in assay [4], in [5] and in [6]. The outcome in assay [8] and in assay [9] was inactive.

Consider `Cc1cc(SC2=C(O)C[C@@](CCc3ccc(N)cc3)(C(C)C)OC2=O)c(C(C)(C)C)cc1CO`, for which the result in assay [1], in [2], in [3], in assay [4], in [5] and in assay [6] was inactive. In addition, the result in assay [7], in assay [8] and in [9] was inactive.
